Laboratory results taken from PubChem BioAssay (NCI).
About 79,000 compounds went through this panel and 15% of them were active in at least one assay; those are over-represented in the sample as a whole. The source made the active and inactive calls. Cut-off read from the data, not from the text of the source: active = growth inhibition above about 70%; inactive = the rest.

How the values were obtained:
[1] = NCI Yeast Anticancer Drug Screen. Data for the rad52 strain (AID 147);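 note: 0% = growth of vehicle-treated control cultures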; conditions: S. cerevisiae rad52 mutant growth inhibition, stronger effect = higher value
Summary of the method: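 The repair-mutant yeast strain was incubated with compounds, then growth was read and inhibition derived relative to vehicle.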

[2] = NCI Yeast Anticancer Drug Screen. Data for the wt1 strain (AID 149);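 note: 0% = growth of vehicle-treated wt1 cultures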; conditions: S. cerevisiae wt1 strain (SPY 50644) growth inhibition, stronger effect = higher value
Summary of the method: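 Each compound is tested on wt1 yeast and the loss of growth versus vehicle gives the inhibition value.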

[3] = NCI Yeast Anticancer Drug Screen. Data for the rad50EPP+ strain (AID 151);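 note: 0% = growth of vehicle-treated control cultures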; conditions: S. cerevisiae rad50 mutant strain, stronger effect = higher value
Summary of the method: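 Vehicle-normalised growth inhibition; rad50EPP+ yeast strain, altered in DNA damage repair, compound-treated.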

[4] = NCI Yeast Anticancer Drug Screen. Data for the mgt1 strain (AID 153); conditions: S. cerevisiae mgt1 mutant growth inhibition, stronger effect = higher value
Summary of the method: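 Vehicle-normalized growth inhibition is determined in mgt1 yeast, a strain selected for a defined alteration in DNA repair or cell cycle control.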

[5] = NCI Yeast Anticancer Drug Screen. Data for the rad50 strain (AID 155);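 note: 0% = growth of vehicle-only cultures of the same strain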; conditions: S. cerevisiae rad50 strain growth inhibition, stronger effect = higher value
Summary of the method: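 Vehicle-treated cultures provide the reference for the growth inhibition reported for compound-exposed, repair-deficient yeast.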

[6] = NCI Yeast Anticancer Drug Screen. Data for the mec2-1 strain (AID 157); conditions: S. cerevisiae mec2-1 strain, stronger effect = higher value
Summary of the method: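 Mutant yeast (mec2-1) grown with compound; growth inhibition relative to vehicle control reported.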

[7] = NCI Yeast Anticancer Drug Screen. Data for the rad14 strain (AID 159);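 note: 0% = growth of vehicle-treated control cultures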; conditions: S. cerevisiae rad14 strain growth inhibition, stronger effect = higher value
Summary of the method: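 Inhibition of growth is reported for a repair-deficient yeast mutant following compound treatment, calculated relative to cultures that received vehicle.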

[8] = NCI Yeast Anticancer Drug Screen. Data for the sgs1 mgt1 strain (AID 161);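 note: 0% = growth of cultures given vehicle only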; conditions: S. cerevisiae sgs1 mgt1 strain, stronger effect = higher value
Summary of the method: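 Growth of a repair-deficient yeast mutant was monitored after compound treatment and expressed as inhibition relative to vehicle-treated cultures.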

[9] = NCI Yeast Anticancer Drug Screen. Data for the CLN2oe strain (AID 163);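 note: 0% = growth of vehicle-only control cultures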; conditions: S. cerevisiae CLN2oe strain, stronger effect = higher value
Summary of the method: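 Compounds are applied to yeast harbouring a defined cell-cycle control change; reduced growth compared with vehicle-treated controls gives the value.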

[10] = NCI Yeast Anticancer Drug Screen. Data for the cln2 rad14 strain (AID 165);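 note: 0% = growth equal to vehicle treated cultures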; conditions: S. cerevisiae cln2 rad14 strain, stronger effect = higher value
Summary of the method: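 Readout is yeast growth inhibition versus vehicle-treated controls, using a strain with cln2 and rad14 alterations exposed to compound.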

[11] = NCI Yeast Anticancer Drug Screen. Data for the bub3 strain (AID 167); conditions: S. cerevisiae bub3 mutant strain, stronger effect = higher value
Summary of the method: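 Mutant yeast screening strain plus compound; vehicle-treated cultures serve as the 0% inhibition reference.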

[12] = NCI Yeast Anticancer Drug Screen. Data for the wt2 strain (AID 169); conditions: S. cerevisiae wt2 strain growth inhibition, stronger effect = higher value
Summary of the method: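 Against vehicle-treated controls, the growth of yeast exposed to each compound was compared, and the inhibition was recorded.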

[13] = NCI Yeast Anticancer Drug Screen. Data for the mlh1 strain (AID 171);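 note: 0% = growth of vehicle-treated control cultures of the same strain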; conditions: S. cerevisiae mlh1 strain growth inhibition, stronger effect = higher value
Summary of the method: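 Measured: yeast growth. Reference: vehicle-treated controls. Organism: strain with a defined alteration affecting DNA damage repair or cell cycle control, treated with compound.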

[14] = NCI Yeast Anticancer Drug Screen. Data for the sgs1 strain (AID 173);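 note: 0% = growth of vehicle-only control cultures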; conditions: S. cerevisiae sgs1 mutant, stronger effect = higher value
Summary of the method: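 Each compound was added to cultures of the altered yeast strain. Growth was recorded, and inhibition was derived by comparison with vehicle controls.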

[15] = NCI Yeast Anticancer Drug Screen. Data for the mlh1 rad18 strain (AID 175); conditions: S. cerevisiae mlh1 rad18 strain growth inhibition, stronger effect = higher value
Summary of the method: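 Genetically defined yeast (DNA repair-deficient) exposed to compounds; growth inhibition determined relative to vehicle.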

[16] = NCI Yeast Anticancer Drug Screen. Data for the rad18 strain (AID 177); conditions: S. cerevisiae rad18 mutant growth inhibition, stronger effect = higher value
Summary of the method: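 Vehicle-treated cultures served as the baseline for scoring compound-induced growth inhibition in DNA-repair-mutant yeast.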

[17] = at 5.0 µM (retest, dose inferred, filed as 0.5)
[18] = at 50.0 µM (retest, dose inferred, filed as 5.0)

Measured: growth inhibition

CN1c2ccc(Cl)cc2C(=O)NC1c1ccc([N+](=O)[O-])s1 (stereo not drawn)
active: [1]; at 33.0 µM 97% | [1]; at 100.0 µM 97% | [2]; at 33.0 µM 92% | [2]; at 100.0 µM 96% | [4]; at 33.0 µM 97% | [4]; at 100.0 µM 96% | [5]; at 11.0 µM 72% | [5]; at 33.0 µM 97% | [5]; [18] 95% | [5]; at 50.0 µM 91.3% | [5]; at 100.0 µM 96% | [6]; at 33.0 µM 93% | [6]; [18] 95% | [6]; at 50.0 µM 93.2% | [6]; at 100.0 µM 96% | [7]; at 11.0 µM 71% | [7]; at 33.0 µM 96% | [7]; at 100.0 µM 97% | [8]; [18] 94% | [8]; at 50.0 µM 93.8% | [9]; at 33.0 µM 92% | [9]; at 100.0 µM 97% | [10]; [18] 96% | [10]; at 50.0 µM 91% | [11]; at 33.0 µM 93% | [11]; [18] 97% | [11]; at 50.0 µM 92.4% | [11]; at 100.0 µM 97% | [12]; at 33.0 µM 97% | [12]; at 100.0 µM 97% | [13]; at 33.0 µM 96% | [13]; at 100.0 µM 97% | [14]; at 33.0 µM 95% | [14]; at 100.0 µM 96% | [15]; [18] 98% | [15]; at 50.0 µM 92.8% | [16]; at 11.0 µM 81% | [16]; at 33.0 µM 96% | [16]; at 100.0 µM 97%
inactive: [1]; at 1.2 µM 27% | [1]; at 3.7 µM 30% | [1]; at 11.0 µM 65% | [2]; at 1.2 µM 5% | [2]; at 3.7 µM 1% | [2]; at 11.0 µM 17% | [3]; at 1.2 µM 0% | [3]; at 3.7 µM -4% | [3]; at 11.0 µM 18% | [3]; at 33.0 µM 61% | [3]; at 100.0 µM 67% | [4]; at 1.2 µM -5% | [4]; at 3.7 µM 8% | [4]; at 11.0 µM 23% | [5]; at 1.2 µM 20% | [5]; at 3.7 µM 39% | [5]; [17] 9% | [6]; at 1.2 µM -7% | [6]; at 3.7 µM -52% | [6]; [17] 19% | [6]; at 11.0 µM 14% | [7]; at 1.2 µM -8% | [7]; at 3.7 µM -3% | [8]; [17] -10% | [9]; at 1.2 µM 4% | [9]; at 3.7 µM -2% | [9]; at 11.0 µM -3% | [10]; [17] 37% | [11]; at 1.2 µM 0% | [11]; at 3.7 µM 2% | [11]; [17] -1% | [11]; at 11.0 µM 11% | [12]; at 1.2 µM 7% | [12]; at 3.7 µM 4% | [12]; at 11.0 µM 42% | [13]; at 1.2 µM 13% | [13]; at 3.7 µM 14% | [13]; at 11.0 µM 51% | [14]; at 1.2 µM -4% | [14]; at 3.7 µM 13% | [14]; at 11.0 µM 58% | [15]; [17] 2% | [16]; at 1.2 µM 3% | [16]; at 3.7 µM 25%

COc1cc2c(c(OC)c1OC)-c1c(cc3c(c1OC)OCO3)CC(C)C(C)(O)C2OC(=O)c1ccccc1 (stereo not drawn)
inactive: [1]; at 1.2 µM -26% | [1]; at 3.7 µM -15% | [1]; at 11.0 µM -25% | [1]; at 33.0 µM -22% | [1]; at 100.0 µM 47% | [2]; at 1.2 µM -16% | [2]; at 3.7 µM -26% | [2]; at 11.0 µM -10% | [2]; at 33.0 µM 7% | [2]; at 100.0 µM 3% | [3]; at 1.2 µM -2% | [3]; at 3.7 µM -19% | [3]; at 11.0 µM -26% | [3]; at 33.0 µM -21% | [3]; at 100.0 µM 5% | [4]; at 1.2 µM -5% | [4]; at 3.7 µM -9% | [4]; at 11.0 µM -14% | [4]; at 33.0 µM -17% | [5]; at 1.2 µM -53% | [5]; at 3.7 µM -18% | [5]; [17] -3% | [5]; at 11.0 µM -25% | [5]; at 33.0 µM -17% | [5]; [18] 40% | [5]; at 100.0 µM 50% | [6]; at 1.2 µM -2% | [6]; at 3.7 µM 12% | [6]; [17] -8% | [6]; at 11.0 µM 16% | [6]; at 33.0 µM 12% | [6]; [18] 13% | [6]; at 50.0 µM 55.5% | [6]; at 100.0 µM 34% | [7]; at 1.2 µM 9% | [7]; at 3.7 µM 1% | [7]; at 11.0 µM -5% | [7]; at 33.0 µM -4% | [7]; at 100.0 µM 33% | [8]; [17] 19% | [8]; [18] 68% | [9]; at 1.2 µM 27% | [9]; at 3.7 µM 17% | [9]; at 11.0 µM 16% | [9]; at 33.0 µM 20% | [9]; at 100.0 µM 45% | [10]; [17] 10% | [10]; [18] 68% | [10]; at 50.0 µM 50.2% | [11]; at 1.2 µM -8% | [11]; at 3.7 µM 11% | [11]; [17] -2% | [11]; at 11.0 µM 10% | [11]; at 33.0 µM 22% | [11]; [18] 49% | [11]; at 100.0 µM 36%
active: [4]; at 100.0 µM 70% | [5]; at 50.0 µM 71.2% | [8]; at 50.0 µM 85.4% | [11]; at 50.0 µM 72.2%
